Source: PubChem BioAssay (NCATS)
Inconclusive results are not listed. Entries that show only a call come without a potency. The source made the active and inactive calls. Unless noted, calls come from the whole dose curve; as a rule, active = well fitted curve in the direction sought with a large enough effect; inconclusive = small, poorly fitted or top-dose-only effect, or another doubt; inactive = no such curve, though single readings can be large; an effect the other way counts as inactive or inconclusive.

Key:
[1] = qHTS to identify inhibitors of the type 1 interferon - major histocompatibility complex class I in skeletal muscle: primary screen against the NCATS Mechanism Interrogation Plate v5.0 (MIPE) Libary (AID 1347411); note: nearly all actives have a fitted effect of over 65% in size; note: potency is the fitted concentration of half-maximal effect
Outline: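 Luminescence from HiBiT-tagged endogenous HLA-B*08:01 served as the MHC class I read-out. CRISPR-engineered C25cl48 human myoblasts received 4.0 ng/ml IFN-beta plus compound for 24 hrs, with an 11-point, 1:3 series topping at 46 uM final.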

[2] = Primary qHTS for inhibitors of nuclear receptor binding SET domain protein 2 (NSD2) in an isogenic RCH-ACV NSD2 p.E1099K mutant (9B) (AID 1645876); note: nearly all actives have a fitted effect of over 70% in size; note: potency is the fitted concentration of half-maximal effect
[3] = Primary qHTS for inhibitors of nuclear receptor binding SET domain protein 2 (NSD2) in an RCH-ACV wild type WT cells (2C) (AID 1645877); note: nearly all actives have a fitted effect of over 70% in size; note: potency is the fitted concentration of half-maximal effect
[4] = molecular target: Glutathione peroxidase 1 (Homo sapiens) (UniProt P07203); assay: Primary qHTS Assay for Inhibitors of Recombinant Selenoprotein Glutathione Peroxidase 1 (GPX1) (AID 1845191); note: nearly all actives have a fitted effect of over 65% in size
Sequence of Glutathione peroxidase 1 (Homo sapiens) (P07203 whole entry, looked up): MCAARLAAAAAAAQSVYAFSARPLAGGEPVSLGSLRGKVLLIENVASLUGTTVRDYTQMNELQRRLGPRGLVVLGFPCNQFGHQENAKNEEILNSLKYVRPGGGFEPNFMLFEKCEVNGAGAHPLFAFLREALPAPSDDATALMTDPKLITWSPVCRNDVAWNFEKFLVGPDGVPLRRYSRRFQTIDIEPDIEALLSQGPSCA
Outline: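 GR-coupled assay: compounds preincubated 30 min at room temperature with GPX1, then reaction started with CHP; final 10 nM GPX1, 1 mM GSH, 0.5 mM CHP, 0.5 mM NADPH, 100 nM GR, 0.01% BSA, pH 7.5 Tris buffer. NADPH fluorescence (340/450 nm) read at 0 and 15 min.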

[5] = molecular target: Phospholipid hydroperoxide glutathione peroxidase GPX4 (Homo sapiens) (UniProt P36969); assay: Primary qHTS Assay for Inhibitors of Recombinant Selenoprotein Glutathione Peroxidase 4 (GPX4) (AID 1845192); details: outcome: dose series up to 50 µM unless noted; note: nearly all actives have a fitted effect of over 65% in size
Sequence of Phospholipid hydroperoxide glutathione peroxidase GPX4 (Homo sapiens) (P36969 whole entry, looked up): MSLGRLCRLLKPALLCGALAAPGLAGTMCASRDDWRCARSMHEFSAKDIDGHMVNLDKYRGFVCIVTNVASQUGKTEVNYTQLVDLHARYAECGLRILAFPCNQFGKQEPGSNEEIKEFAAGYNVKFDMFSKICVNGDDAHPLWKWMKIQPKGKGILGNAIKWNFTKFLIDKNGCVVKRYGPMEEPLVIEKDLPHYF
Outline: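 GR-coupled assay: recombinant GPX4 preincubated 30 min with compound at room temperature; final 200 nM GPX4, 1 mM GSH, 0.5 mM cumene hydroperoxide, 0.5 mM NADPH, 100 nM GR, 0.01% BSA, pH 7.5 Tris. NADPH fluorescence (340/450 nm) read at 0 and 15 min.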

[6] = qHTS drug screen for cell cycle checkpoint inhibitors in PARPi-resistant BRCA-mutant ovarian cancer cell lines. (AID 1963452; calls by dose curve); details: PEO1/OlaR viability, CellTiter-Glo luminescence, 96 h, stronger effect = lower value
Outline: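 PEO1, PEO4 and PEO1/OlaR ovarian cancer cells, 600 per well, exposed 96 h at 37C to a dilution series. Viability read by CellTiter-Glo luminescence, normalized to DMSO and empty wells; activity summarized as Z-AUC.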

[7] = measured here: PEO1 parental Z-AUC

Row | Compound | Potency [1] | Potency [2] | Potency [3] | Potency [4] | Potency [5] | Z-AUC [6] | Z-AUC [6, 7] | Z-AUC ([6]; measured here: PEO4 Z-AUC)
1 | Cc1c(Cl)cccc1S(=O)(=O)Nc1nc(CCN2CCOCC2=O)cs1 | inactive | inactive | inactive | inactive | inactive | 0.943 (inactive) | 0.512 | 0.46
2 | Cc1cc(C)c(S(=O)(=O)N(CCc2cccc(Br)c2)Cc2ccc(-c3cccc(S(C)(=O)=O)c3)cc2)c(C)c1 | inactive | inactive | inactive | inactive | inactive | 0.662 (inactive) | 0.747 | 0.467
3 | N=C1CCCN1Cc1[nH]c(=O)[nH]c(=O)c1Cl | inactive | inactive | inactive | inactive | inactive | -0.424 (inactive) | 0.0295 | -0.23
4 | O=S(=O)(Nc1ccc(-c2cccnc2)c2cccnc12)c1cccc(C(F)(F)F)c1 | 8.29 µM (active) | 7.42 µM (active) | 7.42 µM (active) | inactive | inactive | 0.456 (inactive) | 0.0874 | 0.396
5 | C=C1CCC[C@]2(C)C=C3OC(=O)C(C)=C3C[C@@H]12 | inactive | inactive | inactive | inactive | inactive | 0.206 (inactive) | -0.068 | -0.0438
6 | C[C@H](NC(=O)[C@H]1NCC[C@@H]1O)c1ccc(-c2noc(CCC3CCCC3)n2)cc1 | inactive | inactive | inactive | inactive | inactive | 0.833 (inactive) | 0.65 | 0.666
7 | O=C1OC(COc2ccccc2[N+](=O)[O-])CC1Cc1ccccc1 (stereo not given) | inactive | inactive | inactive | inactive | inactive | -0.926 (inactive) | -0.0369 | -0.342
8 | Cc1c(NC(=O)c2cc(C(N)=O)nc3cc(F)ccc23)c(C(F)(F)F)nn1Cc1ccc(C(C)(C)C)cc1 | inactive | inactive | inactive | inactive | inactive | -0.453 (inactive) | -0.106 | 0.0379
9 | OC[C@H]1O[C@@H](S[C@@H]2O[C@H](CO)[C@H](O)[C@H](n3cc(-c4cccc(F)c4)nn3)[C@H]2O)[C@H](O)[C@@H](n2cc(-c3cccc(F)c3)nn2)[C@H]1O | inactive | inactive | inactive | inactive | inactive | -0.122 (inactive) | 0.00215 | 0.252
10 | NC(CC1c2ccccc2Oc2ccccc21)(C(=O)O)C1CC1C(=O)O (stereo not given) | inactive | inactive | inactive | inactive | inactive | -0.154 (inactive) | 0.493 | 0.591
